# Screens deposited in PubChem BioAssay by Buhrlage Lab, Dana-Farber Cancer Institute and Novartis Institutes for BioMedical Research (Cambridge, Mass).
# USP17 inh: inhibitors of human USP17 deubiquitinase; Ubiquitin carboxyl-terminal hydrolase 17-like protein 5 (Homo sapiens), A8MUK1; purified USP17, Ub-rhodamine cleavage fluorescence, 3 h; inhibition, % at 50 µM; 47,000 compounds, 6.5% hits
# Target sequence (A8MUK1 whole entry, looked up): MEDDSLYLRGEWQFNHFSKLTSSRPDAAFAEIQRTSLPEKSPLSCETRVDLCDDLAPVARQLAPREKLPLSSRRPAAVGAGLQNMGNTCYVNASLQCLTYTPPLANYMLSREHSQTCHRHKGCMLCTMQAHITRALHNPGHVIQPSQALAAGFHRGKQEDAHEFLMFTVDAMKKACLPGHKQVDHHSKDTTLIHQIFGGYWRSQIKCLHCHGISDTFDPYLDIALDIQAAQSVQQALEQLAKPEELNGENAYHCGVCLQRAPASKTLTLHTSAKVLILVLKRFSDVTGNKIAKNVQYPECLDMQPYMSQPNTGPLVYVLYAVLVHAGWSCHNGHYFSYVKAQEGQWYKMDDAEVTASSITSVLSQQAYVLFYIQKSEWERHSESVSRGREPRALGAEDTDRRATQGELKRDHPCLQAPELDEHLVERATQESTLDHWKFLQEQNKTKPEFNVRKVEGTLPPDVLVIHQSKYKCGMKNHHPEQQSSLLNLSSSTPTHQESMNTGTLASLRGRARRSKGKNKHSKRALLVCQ
# USP8 block: inhibitors of human USP8 deubiquitinase; purified USP8, Ub-rhodamine cleavage fluorescence, 30 min; Ubiquitin carboxyl-terminal hydrolase 8 (Homo sapiens), P40818; 47,000 compounds, 4.2% hits; inhibition, % at 20 µM
# USP10 inh: inhibitors of human USP10 deubiquitinase. purified USP10, Ub-rhodamine fluorescence, 60 min. AID 1645856, 2021. 47,000 compounds, 1.1% hits. inhibition, % at 20 µM
# USP28 block: inhibitors of human USP28 deubiquitinase; Ubiquitin carboxyl-terminal hydrolase 28 (Homo sapiens), Q96RU2; purified USP28, Ub-rhodamine cleavage fluorescence, 30 min; inhibition, % at 25 µM; 47,000 compounds, 3% hits
# USP30 inh: inhibitors of human USP30 deubiquitinase | Ubiquitin carboxyl-terminal hydrolase 30 (Homo sapiens), Q70CQ3 | purified USP30, Ub-rhodamine cleavage fluorescence | inhibition, % at 25 µM | 47,000 compounds, 5.3% hits
# Active calls of the source: *; nt = not tested or not shown. This is a sample that favours compounds with a hit; in the whole collection about 14% have one here. Rule as the data show it: active = inhibition above about 30%; inactive = the rest.
SMILES,USP17 inh,USP8 block,USP10 inh,USP28 block,USP30 inh
CCOc1ccc2c(c1)c(=O)c(C(=O)c1ccc(F)cc1)cn2CC(=O)Nc1ccc(F)cc1,41*,72*,20,nt,nt
O=C(c1cnc2[nH][nH]c(=O)c2c1)c1cc(Cl)cc(Cl)c1O,89*,94*,87*,55*,46*
CCCCOc1ccc(C(=O)Nc2c3c(nn2-c2ccccc2C)CSC3)cc1,46*,29,24,19,25
COc1ccc(CCN2Cc3cc4ccccc4nc3OC2=O)cc1,0,5,2,5,7
O=C(CCc1nnc2n(Cc3ccccc3)c(=O)c3ccccc3n12)NCC1CCCO1 (centres undefined),11,1,-1,12,30*
CSc1nc(SCC(N)=O)c2c3c(sc2n1)COC(C)(C)C3,61*,2,8,29,44*
Cn1cc(-c2cnc(-c3cccc(F)c3)nc2)cc1C(=O)NCc1cccnc1,51*,1,-2,0,3
Cc1cc(C)cc(NC(=O)c2cnn(-c3ccccc3)c2-n2cccc2)c1,7,6,6,6,6
O=C(C1CCCN(c2nccn3nc(-c4cccc(Cl)c4)cc23)C1)N1CCSCC1 (centres undefined),-42,-21,-7,-29,-157
N#Cc1c2ccc(OCc3ccc(Br)cc3)cc2n2ccccc12,-18,4,-5,-12,-133
Cc1ccc(Cn2ccc(NC(=O)c3cc(-c4ccco4)on3)n2)cc1,30*,-60,-3,-86,-266
Cc1cc(NC(=O)COc2ccc(F)c(Cl)c2)no1,13,9,-2,40*,12
CCC(C)[C@H](NC(=O)[C@@H]1Cc2c([nH]c3ccccc23)C2c3ccccc3C(=O)N21)C(=O)NC(C)C (some centres undefined),-17,-4,-4,-41,-91
COc1cccc(CNC(=O)CCc2cn(Cc3ccc(Cl)cc3)c3ccccc23)c1,10,9,13,4,21
NC(=O)C(c1ccsc1)c1ncc(C(F)(F)F)cc1Cl (centres undefined),5,17,0,7,2
CC(=O)N1CCOc2cc(S(=O)(=O)N3CCCC3c3cc(C)on3)ccc21 (centres undefined),-10,-34,-1,24,-1
O=C(N[C@@H]1C[C@H]2Oc3ccccc3N[C@H]2[C@@H]1O)c1ccccc1,12,2,4,nt,nt
CCOc1ccccc1CN1CCC[C@@H](Cn2nnc(-c3ccncc3)n2)C1,12,25,0,14,32*
CC(=O)N(C)C1CCC2(CC1)CN(Cc1ccc3c(c1)OCCO3)Cc1ccccc1O2 (centres undefined),-21,-19,-1,-9,-19
COc1ccccc1NC(=O)C1CCC(=O)N1S(=O)(=O)c1ccccc1 (centres undefined),2,3,3,-11,-9
CNc1nc2c(c(=O)n1C)CN(C(=O)Nc1ccc(C(C)(C)C)cc1)CC2,-19,-4,1,0,-1
O=C(/C=C/c1ccco1)Nc1nc2n(n1)C(c1ccccc1)CC(=O)N2 (centres undefined),-7,-8,-8,-31,-195
CC1CCN(S(=O)(=O)c2ccc3[nH]cc(C(=O)NCc4ccco4)c(=O)c3c2)CC1,55*,27,23,20,15
Cc1cc(C(=O)N2CCOC3(CC=CCN(CCc4ccccc4)C3=O)C2)nc(N(C)C)n1 (centres undefined),-11,-2,-13,-10,-38
CCn1c(SCC(=O)Nc2ccc(C)c(Cl)c2)nnc1-c1ccc2c(c1)OCCO2,17,31*,18,4,40*
SMILES,USP17 inh,USP8 block,USP10 inh,USP28 block,USP30 inh
N#Cc1cc2c(n(-c3cccc(F)c3)c1=O)CC(c1ccccc1)CC2=O (centres undefined),-66,-106,-10,-31,-116
Cc1ccc(NC(=O)N2CCC3(CC2)N=C(c2ccccc2)C(=O)N3)cc1C,37*,12,4,8,23
COc1ccc(S(=O)(=O)NCc2nnnn2-c2ccc(C)cc2)cc1C,9,25,3,14,19
Cc1nc2c(-c3ccncc3)nsc2c(=O)n1CC(=O)Nc1ccccc1F,46*,0,-12,-67,-332
O=C1CC(NS(=O)(=O)c2ccc(Cl)cc2)CN1c1ccc(Cl)cc1 (centres undefined),4,11,4,7,13
COc1ccc(-c2cnnn2-c2ccc(NC(=O)c3c(F)cccc3F)cc2)cc1OC,nt,6,-1,4,83*
COc1cccc(OC)c1C(=O)C1CC(=O)Nc2n[nH]c(C)c21 (centres undefined),-2,2,-1,-2,5
COCCn1cc(NC(=O)N2CCN(c3ccccc3F)CC2)c2ccccc21,13,54*,-3,11,0
Cc1ccc(NC(=O)C2CCC(CNS(=O)(=O)c3ccc4c(c3)C(C)(C)C(=O)N4C)CC2)cc1C (centres undefined),-9,-34,0,13,-36
c1cc(N2CCCCC2)ncc1-c1noc(CN2CCC3(CC2)OCCO3)n1,-32,-28,-5,-16,-46
O=C(Cc1ccc(-n2c(=O)c3ccccc3n(CC(=O)Nc3ccc(Cl)cc3Cl)c2=O)cc1)NCc1ccco1,21,56*,46*,10,16
COc1ccc(S(=O)(=O)NC2CCCCC2)c2ccccc12,-3,-6,9,1,5
CCC(=O)Nc1ccc(-c2nc(Cn3cc(C)cn3)c(C)o2)cc1,-7,-4,1,55*,-29
COc1ccccc1CNC(=O)C1CCCN(c2nc3ccsc3c(=O)s2)C1 (centres undefined),57*,1,3,6,20
CN1CC(=O)N(CC(=O)N2CCN(c3ccc(F)cc3)CC2)c2ccccc2C1=O,1,-4,4,-3,-5
COc1cccc(OCc2nc3c4cnn(C)c4ncn3n2)c1,-17,-8,1,-3,-4
Cc1ccc(S(=O)(=O)NCCc2nc(-c3cccc(-c4ccnn4C)c3)no2)cc1,20,15,7,12,14
O=C(C1CCN(c2nc3ccc(Cl)cc3[nH]2)CC1)N1CCN(Cc2ccccc2)CC1,-7,-18,-1,-3,-22
Cc1ccc(Cl)cc1N(Cc1ccc(C(=O)N2CCOCC2)cc1)S(=O)(=O)c1ccccc1,nt,17,2,16,50*
